This is a sample that favours compounds with a hit; in the whole collection about 2.3% have one here.
pPAFAH FP inh – pPAFAH (human) enzyme inhibition | Q13093 | recombinant pPAFAH, FP-rhodamine probe fluorescence polarization | inhibition, % at 3.39 µM | hit rate 1.5% among 330,000 | AID 463082;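 active = inhibition above the mean inhibition across the screen plus 3 SD, cut at about 25% in these data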;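 note: inhibitors block binding of the rhodamine activity-based probe so polarization drops; 0% = enzyme with DMSO and 100% = wells lacking pPAFAH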
GSTO1 inh – GSTO1 inhibition, counter-screen for RBBP9 inhibitors | P78417 | recombinant GSTO1, activity-based probe fluorescence polarization | inhibition, % at 5.96 µM | hit rate 1.1% among 300,000;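 active = inhibition above the campaign mean inhibition plus 3 SD, cut at about 35% in these data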;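 note: 0% = GSTO1-1 with DMSO and 100% = wells lacking GSTO1-1 enzyme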
Target sequence (P78417 whole entry, looked up): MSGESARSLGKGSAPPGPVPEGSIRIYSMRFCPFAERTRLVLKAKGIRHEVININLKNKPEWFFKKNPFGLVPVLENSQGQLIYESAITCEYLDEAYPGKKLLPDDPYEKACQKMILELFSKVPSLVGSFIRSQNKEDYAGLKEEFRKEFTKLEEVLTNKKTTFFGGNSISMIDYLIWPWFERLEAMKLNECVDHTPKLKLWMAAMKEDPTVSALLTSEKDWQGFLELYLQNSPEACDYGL
Fam108B counter – Fam108B inhibition, counter-screen for RBBP9 inhibitors. recombinant Fam108B, FP-Rh probe fluorescence polarization. inhibition, % at 9.51 µM. hit rate 0.33% among 300,000. AID 1947;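 active = inhibition above the screen mean inhibition plus 3 SD, computed separately per campaign, cut at about 18% in these data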;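 note: inhibitors lower polarization as less probe binds the enzyme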
PME-1 primary – PME-1 (human) inhibition. Q9Y570. recombinant PME-1, FP-Rh probe fluorescence polarization. inhibition, % at 5.9 µM. hit rate 0.53% among 320,000;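 active = inhibition above the campaign mean of all compounds plus 3 SD, cut at about 26% in these data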;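 note: competitive labeling of PME-1 active site by serine hydrolase directed probe; 0% = PME-1 with DMSO and 100% = wells lacking PME-1 enzyme; inhibitors block probe labeling so polarization falls and inhibition rises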
Target sequence (Q9Y570 whole entry, looked up): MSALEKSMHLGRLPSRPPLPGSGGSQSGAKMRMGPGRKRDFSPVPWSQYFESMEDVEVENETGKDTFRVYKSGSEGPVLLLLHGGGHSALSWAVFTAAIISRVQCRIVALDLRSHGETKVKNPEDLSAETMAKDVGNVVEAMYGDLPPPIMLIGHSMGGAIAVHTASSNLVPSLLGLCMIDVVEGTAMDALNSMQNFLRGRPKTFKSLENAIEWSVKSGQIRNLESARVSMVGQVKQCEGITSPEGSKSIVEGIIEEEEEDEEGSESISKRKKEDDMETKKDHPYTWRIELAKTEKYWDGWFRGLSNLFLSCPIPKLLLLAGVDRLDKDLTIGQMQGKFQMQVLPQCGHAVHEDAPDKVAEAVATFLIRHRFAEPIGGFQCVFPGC
PAD4 inh – blocks human protein arginine deiminase 4; Q9UM07; recombinant PAD4, RCA probe fluorescence polarization; inhibition, % at 6.36 µM; hit rate 0.41% among 330,000; AID 485272;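 active = percent inhibition above a cutoff equal to the mean of all tested compounds plus 3 SD, cut at about 15% in these data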;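 note: 0% = PAD4 with RCA probe and DMSO and 100% = probe without PAD4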
Fam108b inh conf – Fam108b (mouse) hydrolase inhibition, confirmation assay | recombinant Fam108b, FP-Rh probe fluorescence polarization | shares compounds with Fam108B counter | inhibition, % at 9.51 µM | hit rate 44% among 930;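 active = inhibition above a limit from the primary screen, the mean over all compounds plus 3 SD, cut at about 19% in these data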;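 note: 0% = median of active Fam108b wells and 100% = catalytically dead S170A mutant; inhibitors free the probe so polarization falls as inhibition rises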
Fam108b ABPP HTS – inhibits mouse Fam108b in gel-based ABPP | hit rate 44% among 260 | shares compounds with Fam108B counter | recombinant Fam108b, fluorophosphonate probe | AID 588649 | inhibition, % at 20 µM; in the data active = inhibition above about 40%
* hit, by the source's call.

Screening C=CCN(Cc1ccc(OC)c(OC)c1)C(=O)c1cc2cc(F)ccc2[nH]1 returned pPAFAH FP inh -1, GSTO1 inh 0, Fam108B counter -1, PME-1 primary -2 and PAD4 inh 3.
`COCCCNCC(O)COc1ccccc1F` (centres undefined) gave pPAFAH FP inh -4, GSTO1 inh 0, Fam108B counter 0, PME-1 primary -4 and PAD4 inh 2.
For Cc1ccc(NC(=O)C2CCN(S(=O)(=O)c3c(C)noc3/C=C/c3ccco3)CC2)nc1 the results were pPAFAH FP inh 6, GSTO1 inh 0, Fam108B counter 3, PME-1 primary 3 and PAD4 inh 2.
Screening COc1cc(-c2nc(-c3ccc4c(c3)-c3ccccc3S4(=O)=O)c(-c3ccccc3)[nH]2)cc(OC)c1O returned pPAFAH FP inh 27*, GSTO1 inh -29, Fam108B counter 32*, PME-1 primary 1, PAD4 inh -8, Fam108b inh conf 37* and Fam108b ABPP HTS 80*.
CC(NC(=O)Cc1ccccc1)C1COc2ccccc2O1 (centres undefined) was read as pPAFAH FP inh 4, GSTO1 inh 3, Fam108B counter 125*, PME-1 primary 1, PAD4 inh 3 and Fam108b inh conf -1.
Cn1c(=N)n(CC(=O)c2ccc(Cl)c(Cl)c2)c2ccccc21 was read as pPAFAH FP inh 6, GSTO1 inh -3, Fam108B counter 21*, PME-1 primary 19, PAD4 inh -3 and Fam108b inh conf 6.
`O=C(Nc1ccccc1Cl)Nc1ccccc1Cl` gave pPAFAH FP inh -3, GSTO1 inh 3, Fam108B counter -1, PME-1 primary 1 and PAD4 inh 1.
Screening CCCN(CC(=O)Nc1ccccc1C)C(=O)CC(NC(=O)c1ccccc1)c1ccccc1 (centres undefined) returned pPAFAH FP inh 3, GSTO1 inh -2, Fam108B counter 0, PME-1 primary -5 and PAD4 inh 4.
For O=C(N/C(=C\c1ccccc1)C(=O)N1CCOCC1)c1ccco1 the results were pPAFAH FP inh -2, GSTO1 inh 4, Fam108B counter 42*, PME-1 primary -12, PAD4 inh 3 and Fam108b inh conf 0.
`CCN(CC1COc2ccccc2O1)S(=O)(=O)c1ccc(C)cc1` (centres undefined) gave pPAFAH FP inh 4, GSTO1 inh 0, Fam108B counter 3, PME-1 primary 5 and PAD4 inh 5.
COc1ccc(OC)c(Nc2nc(-c3sc(N)nc3C)cs2)c1 was read as pPAFAH FP inh 23, GSTO1 inh 11, Fam108B counter 21*, PME-1 primary 13, PAD4 inh -11 and Fam108b inh conf 17.
CN(C)S(=O)(=O)c1cccc(NC(=O)c2c[nH]c3ccccc23)c1 was read as pPAFAH FP inh -9, GSTO1 inh -8, Fam108B counter 126*, PME-1 primary -15, PAD4 inh 2 and Fam108b inh conf -18.
O=C(NC1CCCC1)C(c1ccc(F)cc1)N(Cc1ccc(F)cc1)C(=O)CCl (centres undefined) was read as pPAFAH FP inh 1, GSTO1 inh 19, Fam108B counter -1, PME-1 primary 13 and PAD4 inh 2.
For CCCSc1ccc(-c2nn(-c3ccccc3)cc2/C=C(/C#N)C(=O)N2CCOCC2)cc1 the results were pPAFAH FP inh 8, GSTO1 inh 1, Fam108B counter -11, PME-1 primary -9 and PAD4 inh 0.
Screening COc1ccc(NC(=O)NNC(=O)c2cc3ccccc3cc2O)cc1 returned pPAFAH FP inh 18, GSTO1 inh 3, Fam108B counter 3, PME-1 primary -4 and PAD4 inh -8.
Screening Cc1nn(-c2ccccc2)c(N2CCCC2)c1/C=N/NC(=O)c1cccc(S(=O)(=O)Nc2ccc(Cl)cc2)c1 returned pPAFAH FP inh 24, GSTO1 inh -33, Fam108B counter 22*, PME-1 primary 15, PAD4 inh 1 and Fam108b inh conf -6.
C=C(C)Cn1c(SCC(=O)N/N=C/c2c(O)ccc3ccccc23)nc2ccccc2c1=O was read as pPAFAH FP inh 4, GSTO1 inh 15, Fam108B counter 29*, PME-1 primary -10, PAD4 inh -5 and Fam108b inh conf -15.
Screening Nc1nc(N)nc(-c2cc(O)ccc2O)n1 returned pPAFAH FP inh 3, PME-1 primary 4 and PAD4 inh -4.
`O=[N+]([O-])c1cccnc1N/N=C/c1ccccc1O` gave pPAFAH FP inh 1, GSTO1 inh 5, Fam108B counter -7, PME-1 primary 2 and PAD4 inh 5.
Cc1ccc(Cn2c(N3CCN(C)CC3)nc3c2c(=O)[nH]c(=O)n3C)cc1 was read as pPAFAH FP inh -1, GSTO1 inh 1, Fam108B counter 2, PME-1 primary 3 and PAD4 inh -9.
COc1cccc2c1C(=O)c1c(O)c3c(c(O)c1C2=O)C[C@@](O)(C(C)=O)C[C@@H]3O[C@H]1C[C@H](N)[C@H](O)[C@H](C)O1 was read as Fam108b ABPP HTS 0.
For O=C(O)c1ccc(N/N=C/C2=C(N3CCOCC3)C(=C\c3ccccc3)/CC2)cc1 the results were pPAFAH FP inh 28*, GSTO1 inh 27, Fam108B counter 19*, PME-1 primary 4, PAD4 inh 4 and Fam108b inh conf 22*.
Screening Cc1ccc(-c2nc(Nc3ccc(O)cc3)c3ccccc3n2)cc1 returned pPAFAH FP inh 26*, GSTO1 inh -11, Fam108B counter 35*, PME-1 primary 41*, PAD4 inh -7 and Fam108b inh conf 3.
O=[N+]([O-])c1cc(Cl)cc(C=NNC(=S)Nc2ccc(S(=O)(=O)N3CCOCC3)cc2)c1O was read as Fam108b ABPP HTS 0.
For Cn1ncc2c(Nc3ccc(Br)cc3)nc(Nc3ccc(Br)cc3)nc21 the results were pPAFAH FP inh -16, GSTO1 inh -34, Fam108B counter 19*, PME-1 primary 11, PAD4 inh 0 and Fam108b inh conf -21.
For CC(Sc1nnc(NCc2ccccc2)s1)C(=O)Nc1ccc2c(c1)C(=O)c1ccccc1C2=O (centres undefined) the results were pPAFAH FP inh 16, GSTO1 inh -99, Fam108B counter 38*, PME-1 primary 22, PAD4 inh 2 and Fam108b inh conf 19*.
Cc1cc(N/N=C/c2ccccc2O)c2ccccc2n1 was read as pPAFAH FP inh 9, GSTO1 inh -4, Fam108B counter 9, PME-1 primary 6 and PAD4 inh -2.
`COc1cccc(C(=O)/C=C/Nc2ccc(S(=O)(=O)Nc3cccc(C(C)=O)c3)cc2)c1` gave pPAFAH FP inh -9, GSTO1 inh -28, Fam108B counter 22*, PME-1 primary -3, PAD4 inh 1 and Fam108b inh conf -11.
For CCOc1ccccc1NC(=O)C1CCN(S(C)(=O)=O)CC1 the results were pPAFAH FP inh 7, GSTO1 inh 6, Fam108B counter 2, PME-1 primary -3 and PAD4 inh -1.
